From PubChem BioAssay (NCATS)
Results filed as inconclusive are left out. A number with no mark means an inactive call. The source made the active and inactive calls. Calls come from the whole dose curve; as a rule, active = well fitted cell-killing curve with a large enough effect; inconclusive = small, poorly fitted or top-dose-only effect; inactive = no such curve, though single readings can be large or run the other way.

Experiment: qHTS of pediatric cancer cell lines to identify multiple opportunities for drug repurposing: Primary screen for NB-EBc1 cells (AID 1347095);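 for activity change, negative = cytotoxic: plate controls were DMSO neutral control for no effect and bortezomib for full effect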
Details: NB-EBc1 neuroblastoma viability, CellTiter-Glo luminescence, 48 h; series mostly up to 46 µM; activity change, negative = cytotoxic: at the top concentration
Method in brief: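 Primary screen of approved and investigational compounds on cells in growth media at 37 degrees C, 5% CO2. MIPE set at 11-point and NPC set at 8-point dilutions; viability scored by ATP-based luminescence at 48 hours.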
Potency is the fitted concentration of half-maximal effect.

| SMILES | Potency | activity change, negative = cytotoxic [%] |
| --- | --- | --- |
| O=C(Nc1nc2cccc(-c3ccc(CN4CCS(=O)(=O)CC4)cc3)n2n1)C1CC1 | 10.5 µM (active) |  |
| C[C@@H](Oc1cc(-c2cnn(C3CCNCC3)c2)cnc1N)c1c(Cl)ccc(F)c1Cl | 9.35 µM (active) |  |
| C=CC(=O)Nc1cccc(Oc2nc(Nc3ccc(N4CCN(C)CC4)cc3OC)ncc2Cl)c1 | 2.35 µM (active) |  |
| CN(C)CCCN=c1c2ccccc2n(C)c2[nH]c(=O)n(C)c(=O)c12 | 0.743 µM (active) |  |
| CC(=O)Nc1sc2c(c1-c1nc3ccccc3s1)CNC2 | 2.35 µM (active) |  |
| Nc1nccc(Oc2ccc(NC(=O)c3c[nH]cc(-c4ccc(F)cc4)c3=O)cc2F)c1Cl | 1.05 µM (active) |  |
| CC1(O)CC(c2nc(-c3ccc4ccc(-c5ccccc5)nc4c3)c3c(N)nccn23)C1 (centres undefined) | 0.662 µM (active) |  |
| Nc1cccc(-c2cc3c(Oc4cccc(O)c4)ncnc3[nH]2)c1 | 3.72 µM (active) |  |
| Cc1cc(CN2CCN(c3c(Br)cnc4nc(-c5ccc(N6CCN(C)CC6)cc5)[nH]c34)CC2)no1 | 2.35 µM (active) |  |
| COc1cc2c(Oc3ccc4[nH]c(C)cc4c3F)ncnc2cc1OCCCN1CCCC1 | 4.18 µM (active) |  |
| CC(=O)c1c(C)c2cnc(Nc3ccc(N4CCNCC4)cn3)nc2n(C2CCCC2)c1=O | 20.9 µM (active) |  |
| Cn1cncc1[C@@](N)(c1ccc(Cl)cc1)c1ccc2c(c1)c(-c1cccc(Cl)c1)cc(=O)n2C | 11.8 µM (active) |  |
| Cc1cc(N2CCOCC2)cc2[nH]c(-c3c(NC[C@@H](O)c4cccc(Cl)c4)cc[nH]c3=O)nc12 | 0.59 µM (active) |  |
| Cc1cccc(C=NNc2cc(N3CCOCC3)nc(OCCc3ccccn3)n2)c1 | 1.32 µM (active) |  |
| CCN1CCN(CC(=O)Nc2ccc(-c3cccc4c(=O)cc(N5CCOCC5)oc34)c3sc4ccccc4c23)CC1 | 1.18 µM (active) |  |
| Cc1cc(Nc2cc(N3CCN(C)CC3)nc(Sc3ccc(NC(=O)C4CC4)cc3)n2)n[nH]1 | 0.935 µM (active) |  |
| CCOC(=O)C1=C(C)NC2=C(C(=O)CC(C)(C)C2)C1c1ccc(-c2ccccc2)cc1 (centres undefined) | 5.9 µM (active) |  |
| COc1cc2ncn(-c3cc(OCc4ccccc4C(F)(F)F)c(C(N)=O)s3)c2cc1OC | 4.69 µM (active) |  |
| O=C(CCCCCCC(=O)Nc1ccc([C@H]2O[C@@H](CSc3nc(-c4ccccc4)c(-c4ccccc4)o3)C[C@@H](c3ccc(CO)cc3)O2)cc1)NO | 8.33 µM (active) |  |
| Cn1c(=O)n(-c2ccc(C(C)(C)C#N)cc2)c2c3cc(-c4cnc5ccccc5c4)ccc3ncc21 | 0.372 µM (active) |  |
| COC(=O)Nc1ccc(-c2nc(N3CCOCC3)c3cnn(C4CCN(Cc5cccnc5)CC4)c3n2)cc1 | 1.18 µM (active) |  |
| COCCOc1ccc2c(c1)ncn2-c1ccc2cccc(N3CCC(N)CC3)c2n1 | 23.5 µM (active) |  |
| CN1c2cc(O)c(N=NC(N)=O)cc2CC1S(=O)(=O)O (centres undefined) |  | 15.1 |
| CC(C)=CCCC(C)=CCCC(C)=CCSc1ccccc1C(=O)O | 5.9 µM (active) |  |
| COc1cc(C(=O)N2CCC(N3CCN(C)CC3)CC2)ccc1Nc1ncc2c(n1)N(C)c1ccccc1C(=O)N2C | 16.6 µM (active) |  |
| NC1(Cc2ccc(Cl)cc2)CCN(c2ncnc3[nH]ccc23)CC1 | 11.8 µM (active) |  |
| COc1cccc(-c2ccc(NC(=O)C3=C(C(=O)O)CCC3)c(F)c2)c1 | 3.72 µM (active) |  |
| C[C@H]1C[C@@H]2[C@@H]([C@@H](O)C[C@@]3(C)[C@H]2CC[C@]3(O)C(=O)CO)[C@@]2(C)C=CC(=O)C=C12 |  | 14.5 |
| COc1cc2c(Nc3ccc(NC(=O)c4ccccc4)cc3)ncnc2cc1OCCCN1CCOCC1 | 18.7 µM (active) |  |
